aSyn UTR act: Activators via SNCA 5'UTR binding, MLPCN | alpha-synuclein 5'UTR reporter, activators screen | activity score, % (tested at 7.5 µM), hits read low | 7.1% of 300,000 active | AID 1814, 2009; in the data active = activity score below about -60%
Of the large screens only hits and unclear results are named; the others gave an inactive call. These entries were drawn from the full list.

COc1ccc(/C=N/n2cc(-c3ccccc3)nc2N)cc1	aSyn UTR act -133.6
C/C(=N\NC(=O)c1cccc([N+](=O)[O-])c1)c1cccs1	aSyn UTR act -81.3
COCC(C)NC(=O)c1cc(-c2ccccc2OC)on1 (configuration not stated)	aSyn UTR act -102
CC(C)(C)c1ccc(C(=O)N/N=C/c2cccc(Cl)c2)cc1	aSyn UTR act -89.4
COc1cc(C=O)ccc1Oc1nnnn1-c1ccc(C(N)=O)cc1	aSyn UTR act -68
COc1ccc2nc(Nc3nc(CSc4nc5ccccc5[nH]4)cc(=O)[nH]3)nc(C)c2c1	none
Cc1ccc(/C=C(\C#N)C(=O)Nc2ccccn2)o1	aSyn UTR act -164
CN(C)Cc1c(C(=O)N/N=C/c2ccccc2OCc2c(F)cccc2Cl)nnn1-c1nonc1N	aSyn UTR act -72
Cn1c(-c2ccc(F)cc2)cnc1SCC(=O)Nc1ccccc1N1CCOCC1	aSyn UTR act -193.4
CCCN(CCC)S(=O)(=O)c1ccc(C(=O)Nc2nnc(-c3cc(OC)cc(OC)c3)o2)cc1	none
Cc1ccccc1OCc1nnc(SCC(=O)Nc2ccc3nc(SCC(=O)Nc4ccccc4)sc3c2)n1C	aSyn UTR act -70
CCOC(=O)c1ccc(Nc2nc(=O)c3cccnc3s2)cc1	aSyn UTR act -133
Cc1nc(OCc2ccccc2)c2sc3nc4c(cc3c2n1)COC(C)(C)C4	aSyn UTR act -185
O=C(NCCCc1ccccc1)c1ccc([N+](=O)[O-])cc1Cl	aSyn UTR act -82.7
O=C(Nc1nccs1)C(=O)c1c[nH]c2ccccc12	aSyn UTR act -165
O=C(N/N=C/c1ccc2c(c1)OCO2)c1ccc2c(c1)OCO2	aSyn UTR act -91.3
COc1ccc(S(=O)(=O)NCc2ccccn2)cc1NC(=O)c1ccccc1	aSyn UTR act -62.3
Cc1[nH]c(C)c(C(=O)/C=C/c2ccc([N+](=O)[O-])cc2)c1C	aSyn UTR act -232
Cc1cc(N2CCN(Cc3cn(C)nc3-c3cccc(Cl)c3)CC2)cc(C)n1	none
COc1ccc(OC)c(Nc2c3c(nc4ccccc24)CCC3)c1	none
CCOC(=O)c1cn(-c2c(Cl)cccc2Cl)c2cc(Cl)c([N+](=O)[O-])cc2c1=O	aSyn UTR act -90
O=C(COc1ccc2c(c1)OCO2)Nc1cccc(F)c1	aSyn UTR act -94.0
COc1ccc(OCCCC(=O)Nc2ccc3c(c2)OCCO3)cc1	aSyn UTR act -131.6
Cc1ccc(C2(c3ccc(C)cc3)CC2C(=O)Nc2ccc([N+](=O)[O-])cc2O)cc1 (configuration not stated)	none
O=C(Nc1ccc(Cl)cc1)c1ccc(OCC2CCCO2)cc1 (configuration not stated)	aSyn UTR act -202
CCOC(=O)c1sc2nc(NC(=O)C3CC3)sc2c1C	aSyn UTR act -201
COC(=O)/C=C1\C(=O)N(c2nc3ccccc3s2)C(=S)N1c1ccc(F)cc1	aSyn UTR act -175
Cc1cc(-c2nnc(SCC(=O)Nc3ccccc3C(F)(F)F)o2)c(C)n1-c1ccccc1	aSyn UTR act -68.7
COc1cc(C)ccc1OCc1cc(C(=O)N2CCC(c3ccc(F)cc3)C2)no1 (configuration not stated)	aSyn UTR act -175.5
O=C(N/N=C\c1cccc(OC(=O)c2ccco2)c1)c1ccc2c(c1)OCO2	aSyn UTR act -64.7
CN1/C(=C\C=C2/C(=O)Oc3ccccc3C2=O)C(C)(C)c2ccccc21	aSyn UTR act -123
COc1ccc(NC(=O)CCC(=O)N/N=C/c2ccc([N+](=O)[O-])s2)cc1	aSyn UTR act -79.1
CN1CCN(c2ccc(-c3ccnn3C(=O)Nc3ccccc3)cc2)CC1	aSyn UTR act -72
COc1cc(OC)c(C(=O)Nc2cccc(C(C)=O)c2)cc1OC	aSyn UTR act -78
Cc1ccc(C2/C(=C(/O)c3cnn(-c4ccccc4)c3C)C(=O)C(=O)N2CCCN2CCOCC2)o1 (configuration not stated)	aSyn UTR act -111
COc1cc(OC)cc(-c2nc3cc(C)ccc3o2)c1	aSyn UTR act -215.8
O=C(NC1CCCCC1)c1cc(-c2cccc(Cl)c2)on1	aSyn UTR act -235.5
COc1ccccc1-c1cc(C(=O)Nc2cc(C)on2)no1	aSyn UTR act -146
Cc1cccc(NC(=O)NCc2ccc3c(c2)OCO3)c1	aSyn UTR act -67.0
O=C(Nc1ccc2nc(-c3ccc(Br)o3)[nH]c2c1)c1ccco1	aSyn UTR act -106
CC(Sc1nnc(NCc2ccccc2)s1)C(=O)Nc1ccc2c(c1)C(=O)c1ccccc1C2=O (configuration not stated)	aSyn UTR act -165
COc1cccc(C(=O)O/N=C(\N)c2ccc([N+](=O)[O-])cc2)c1OC	aSyn UTR act -208
Cc1sc(NC(=O)Nc2ccccc2)c(C(N)=O)c1C	aSyn UTR act -161.3
CCOc1ccc2nc(SCc3ccc(OC)cc3)sc2c1	aSyn UTR act -83
O=C(NCc1ccccn1)Nc1ccc2c(c1)OCO2	aSyn UTR act -91.9
Cc1cc(C)c2nc(NNC(=O)c3ccc(S(=O)(=O)N4CCc5ccccc5C4)cc3)sc2c1	none
Cc1cc(N)n2ncc(-c3ccccc3)c2n1	aSyn UTR act -149
COc1ccc(-c2nnc(-c3ccc(Br)o3)o2)cc1OC	aSyn UTR act -90
Cc1ccc(C(=O)c2c3ccc([N+](=O)[O-])cc3[n+]([O-])n2CCCN)cc1	none
CCSc1nc2ccccc2n1C(=O)/C=C/c1ccc(OC)c(OC)c1	aSyn UTR act -168.0
Cc1cccnc1NC(=S)Nc1ncccc1C	aSyn UTR act -119
Cn1cccc1C(=O)OCc1csc(-c2ccccc2)n1	aSyn UTR act -112
Cc1ccc(C(=O)CCC(=O)Nc2ncccc2O)cc1	aSyn UTR act -70
COc1ccc(C(=O)Nc2ccc(N3CCCCC3)cc2)cc1Br	aSyn UTR act -63.5
C/C(=N\Nc1nc(-c2ccccn2)nc2ccccc12)c1ccc(F)cc1	none
CSc1ccccc1NC(=O)C(=O)c1c[nH]c2ccccc12	aSyn UTR act -146
CN(C)c1ccc(/C=C/c2nnnn2-c2ccccc2)cc1	aSyn UTR act -157

High-throughput results from PubChem BioAssay.
